Structures can show the parent of a compound that is named as a salt.

The test concerns Saccharomyces cerevisiae BY4741 SeMeCo community. Nature of the test: z-score of subpopulation abundance vs DMSO median, subpopulation auxotrophic for HLUM; higher = larger share of this subpopulation than in DMSO controls. The note with it: 10 µM; 24 h; SM minimal medium; subpopulation (auxotrophy): HLUM. As for the experimental part:
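Fluorescent four-plasmid SeMeCo (self-establishing metabolically cooperating S. cerevisiae BY4741 community; plasmids pH-mRuby2, pL-mWasabi, pU-eCFP, pM-TagRFP657) was grown 24 h in minimal SM medium with each Selleck FDA-approved drug at 10 µM in 384-well plates. Cells were fixed and imaged by high-content confocal microscopy. For each auxotrophic subpopulation (and the prototroph), a z-score gives the deviation from the DMSO vehicle-control population median.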
Regarding `Cc1c(-c2ccc(O)cc2)n(Cc2ccc(OCCN3CCCCCC3)cc2)c2ccc(O)cc12` [Bazedoxifene Acetate], the “z-score of subpopulation abundance” value is -0.3.

Take `N#Cc1ccc(Oc2ccc3c(c2)COB3O)cc1` [Crisaborole (AN2728)]: the “z-score of subpopulation abundance” value turned out to be 5.38.

Turning to `Cc1cccc(C)c1NC(=O)C1CCCCN1C` (stereo not given) [Mepivacaine HCl], the “z-score of subpopulation abundance” value came out at 0.2.

Consider `CCC[C@@H]1C[C@@H](C(=O)N[C@@H]([C@H]2O[C@H](SC)[C@H](O)[C@@H](O)[C@H]2O)[C@H](C)Cl)N(C)C1` [Clindamycin HCl], for which the “z-score of subpopulation abundance” value is 0.72.

Take `Cc1cc(C)nc(NS(=O)(=O)c2ccc(N)cc2)n1` [Sulfamethazine]: the “z-score of subpopulation abundance” value worked out at 0.42.

With `CO[C@@]1(NC(=O)Cc2cccs2)C(=O)N2C(C(=O)O)=C(COC(N)=O)CS[C@@H]21` [Cefoxitin sodium], the “z-score of subpopulation abundance” value was -0.41.

Regarding `CCn1cc(C(=O)O)c(=O)c2cc(F)c(N3CCNCC3)cc21` [Norfloxacin], the “z-score of subpopulation abundance” value was -0.9.

In the case of `COc1ccnc(C[S+]([O-])c2nc3cc(OC(F)F)ccc3[nH]2)c1OC` (stereo not given) [Pantoprazole sodium], the “z-score of subpopulation abundance” value was -0.49.

Consider `Cc1onc(-c2ccccc2)c1-c1ccc(S(N)(=O)=O)cc1` [Valdecoxib], for which the “z-score of subpopulation abundance” value was -0.56.

As for `Cc1ccsc1/C=C/C1=NCCCN1C` [Morantel tartrate], the “z-score of subpopulation abundance” value is -0.47.

Consider `CCCCCCCCOc1ccccc1C(=O)Nc1ccc(C(=O)OCC[N+](C)(CC)CC)cc1` [Otilonium Bromide], for which the “z-score of subpopulation abundance” value was found to be 12.2.

With `c1cnc2cc3c(cc2n1)[C@@H]1CNC[C@H]3C1` [Varenicline Tartrate], the “z-score of subpopulation abundance” value worked out at 0.16.

Consider `COc1ccc(NS(=O)(=O)c2ccc(N)cc2)nn1` [Sulfamethoxypyridazine], for which the “z-score of subpopulation abundance” value was -0.55.

In the case of `c1ccc2[nH]c(-c3cscn3)nc2c1` [Thiabendazole], the “z-score of subpopulation abundance” value was -0.43.

Turning to `COc1cccc2c1C(=O)c1c(O)c3c(c(O)c1C2=O)C[C@@](O)(C(C)=O)C[C@@H]3O[C@H]1C[C@H](N)[C@H](O)[C@H](C)O1` [Daunorubicin HCl], the “z-score of subpopulation abundance” value worked out at 5.15.

In the case of `C=C1c2cccc(O)c2C(O)=C2C(=O)[C@]3(O)C(O)=C(C(N)=O)C(=O)[C@@H](N(C)C)[C@@H]3[C@@H](O)[C@H]12` [Methacycline HCl], the “z-score of subpopulation abundance” value was -0.19.

`C[C@]12CC[C@@H]3c4ccc(OC(=O)c5ccccc5)cc4CC[C@H]3[C@@H]1CC[C@@H]2O` [Estradiol Benzoate]: the “z-score of subpopulation abundance” value is -0.15.

For `CCN(CC)CCOC(=O)c1ccc(N)cc1Cl` [Chloroprocaine HCl], the “z-score of subpopulation abundance” value amounted to 0.58.

Take `COC(=O)Nc1nc2cc([S+]([O-])c3ccccc3)ccc2[nH]1` (stereo not given) [Oxfendazole]: the “z-score of subpopulation abundance” value was -1.07.

As for `CC(=O)N1CCN(c2ccc(OCC3COC(Cn4ccnc4)(c4ccc(Cl)cc4Cl)O3)cc2)CC1` (stereo not given) [Ketoconazole], the “z-score of subpopulation abundance” value is -0.62.

As to `CC(=O)NC[C@H]1CN(c2ccc(N3CCOCC3)c(F)c2)C(=O)O1` [Linezolid], the “z-score of subpopulation abundance” value is -0.36.

In the case of `Cc1cc2c(s1)Nc1ccccc1N=C2N1CCN(C)CC1` [Olanzapine], the “z-score of subpopulation abundance” value was 0.21.

For the compound `NC(=O)C(c1ccccc1)(c1ccccc1)[C@@H]1CCN(CCc2ccc3c(c2)CCO3)C1` [Darifenacin HBr], the “z-score of subpopulation abundance” value is -0.5.

With `COc1ccccc1N1CCN(CCCNc2cc(=O)n(C)c(=O)n2C)CC1` [Urapidil HCl], the “z-score of subpopulation abundance” value was -0.28.

Consider `Oc1ccc(Cl)c2cccnc12` [Cloxiquine], for which the “z-score of subpopulation abundance” value stood at 43.7.

As for `CCN1CCCC1CNC(=O)c1cc(S(N)(=O)=O)ccc1OC` (stereo not given) [Sulpiride], the “z-score of subpopulation abundance” value worked out at 0.02.

In the case of `NCC[C@H](O)C(=O)N[C@@H]1C[C@H](N)[C@@H](O[C@H]2O[C@H](CN)[C@@H](O)[C@H](O)[C@H]2O)[C@H](O)[C@H]1O[C@H]1O[C@H](CO)[C@@H](O)[C@H](N)[C@H]1O` [Amikacin hydrate], the “z-score of subpopulation abundance” value turned out to be 0.15.

Regarding `CC[C@H]1OC(=O)[C@H](C)[C@@H](O[C@H]2C[C@@](C)(OC)[C@@H](O)[C@H](C)O2)[C@H](C)[C@@H](O[C@@H]2O[C@H](C)C[C@H](N(C)C)[C@H]2O)[C@](C)(O)C[C@@H](C)/C(=N\OCOCCOC)[C@H](C)[C@@H](O)[C@]1(C)O` [Roxithromycin], the “z-score of subpopulation abundance” value was -0.6.

Take `Nc1cc(C(Cl)=C(Cl)Cl)c(S(N)(=O)=O)cc1S(N)(=O)=O` [Clorsulon]: the “z-score of subpopulation abundance” value was found to be 0.24.

Regarding `CC(C)COCC(CN(Cc1ccccc1)c1ccccc1)N1CCCC1` (stereo not given) [Bepridil hydrochloride], the “z-score of subpopulation abundance” value was 2.72.

As to `Cn1cc(C(=O)[C@@H]2CCc3[nH]cnc3C2)c2ccccc21` [Ramosetron Hydrochloride], the “z-score of subpopulation abundance” value was determined as 0.88.

In the case of `CC(C)n1c(/C=C/C(O)CC(O)CC(=O)O)c(-c2ccc(F)cc2)c2ccccc21` (stereo not given) [Fluvastatin Sodium], the “z-score of subpopulation abundance” value was determined as 14.

For the compound `CCOc1cc(N)c(Cl)cc1C(=O)NCC1CN(Cc2ccc(F)cc2)CCO1` (stereo not given) [Mosapride], the “z-score of subpopulation abundance” value was 0.05.

As to `CC(=O)Oc1ccccc1C(=O)O` [Aspirin], the “z-score of subpopulation abundance” value is -0.5.

Turning to `CN1[C@@H]2CC[C@H]1C[C@@H](OC(=O)c1c[nH]c3ccccc13)C2` [Tropisetron], the “z-score of subpopulation abundance” value was 0.38.

With `Cc1cc(O)cc(C)c1Cl` [Chloroxylenol], the “z-score of subpopulation abundance” value was 0.12.

For the compound `COc1ccc2cc3[n+](cc2c1OC)CCc1cc2c(cc1-3)OCO2` [Berberine Sulfate], the “z-score of subpopulation abundance” value was -0.34.

Regarding `CCN1CCN(c2cc3c(cc2F)c(=O)c(C(=O)O)cn3C2CC2)CC1` [Enrofloxacin], the “z-score of subpopulation abundance” value is -0.35.

Regarding `CCCNC(C)C(=O)Nc1ccccc1C` (stereo not given) [Prilocaine hydrochloride], the “z-score of subpopulation abundance” value stood at 0.58.

Regarding `CC(=O)OCC(COC(C)=O)OC(C)=O` [Triacetin], the “z-score of subpopulation abundance” value was -0.48.

These data come from the supplement of paper PMC8975748.
